# PubChem BioAssay AID1578 (Sanford-Burnham Center for Chemical Genomics, 2009)
# Out of some 290,000 compounds screened, about 3,000 (1%) were called active. Many of the other results were omitted from the sample, so actives are more common in it than they were. A number with no mark means an inactive call. Rule as the data show it: active = inhibition mostly above about 36% (no sharp cut-off); inactive = mostly below about 34%.
# Experiment: inhibition of NOD1-driven NF-kB reporter – cell-based, luminescence, uHTS, primary screen (AID 1578);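 also: HEK-293T reporter cells stimulated with the NOD1 agonist gamma-tri-DAP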
# Details: NOD1-driven NF-kB luciferase reporter cells, at 4 µM, stronger effect = higher value
row,Structure (SMILES),inhibition
1,COc1ccc(C(=O)Nc2nnc(Cc3ccccc3)s2)c(OC)c1,-43.9%
2,Nc1c(Cl)ncnc1N/N=C/c1ccc(O)cc1,-9%
3,Cc1cc(C(F)(F)F)nn1CC(=O)NCc1ccco1,-18%
4,CCOC(=O)c1c(-c2ccc(C)o2)csc1NC(=O)CN1CCOCC1,14.9%
5,CCOC(=O)c1c(C)sc2c1N(C(C)=O)c1cc(Cl)ccc1S2,25.7%
6,O=C(c1ccc(Cl)cc1)C1CCCN(Cc2ccc(Oc3ncccn3)cc2)C1 (stereo not drawn),19.6%
7,CC(C)Oc1cccc(C(=O)C2CCCN(Cc3cnn(C(C)C)c3)C2)c1 (stereo not drawn),-18.3%
8,CC(C)(C)N=C1NN=C(c2cc3ccccc3o2)CS1,-38.4%
9,Cc1ccccc1C(=O)Nc1c(C)[nH]c(=O)[nH]c1=O,-1.1%
10,CN(CC(=O)N1CCN(c2ccc(F)cc2)CC1)S(=O)(=O)c1ccc2c(c1)c(=O)n(C)c(=O)n2C,-11.7%
11,CCOC(=O)N1CCC(N(CCN(C)C)C(=S)Nc2cc(Cl)cc(Cl)c2)CC1,65.6% (active)
12,O=C1C(=C2SCCCS2)CC/C1=C\c1ccc(F)cc1,76.9% (active)
13,CCOc1cccc(/C=N/Nc2nc(N3CCCC3)nc(N3CCCC3)n2)c1O,33.4% (active)
14,COC(=O)c1cn(NC(=O)c2cnccn2)c(=O)c2ccccc12,3%
15,O=C(C1COc2ccccc2O1)N1CCc2ccccc21 (stereo not drawn),-44.3%
16,CCN(CC)S(=O)(=O)c1cc(NC(=O)Cn2ncc(Cl)c(Cl)c2=O)ccc1C,62.3% (active)
17,CC(NC(=O)CSc1ncn[nH]1)c1ccc(Cl)cc1Cl (stereo not drawn),-18%
18,Cc1nc(-c2ccc(NC(=O)c3ccco3)cc2)cs1,54.6% (active)
19,CCCCCCNc1c([N+](=O)[O-])c(=O)sc2ccccc12,71% (active)
20,COc1ccc(-n2c(Cc3cccn3C)nnc2SCC(=O)Nc2ccc(Cl)cc2)cc1,39.9%
21,Brc1ccc2[nH]c3c(N4CCc5ccccc5C4)ncnc3c2c1,-5.4%
22,Cc1ccc(C(=O)NC(=S)N2CCN(c3cc(C)ccc3C)CC2)cc1,55.1% (active)
23,O=C(NCCCNC(=O)C(F)(F)C(F)F)C(F)(F)C(F)F,-3.6%
24,NS(=O)(=O)c1ccc(N=Nc2ccc(O)c3ncccc23)cc1,-6.1%
25,Nc1nc(NCC(=O)O)nc(NCc2ccccc2)c1[N+](=O)[O-],-13.3%

row,Structure (SMILES),inhibition
1,O=C(COC(=O)/C=C/C(=O)N1CCN(c2ccccc2)CC1)NCc1ccc(F)cc1,-5.2%
2,CCOC(=O)c1sc2ccccc2c1OC(=O)c1ccccc1,38.2%
3,COC(=O)c1ccc(Cl)c(NC(=O)c2ccc(-c3ccccc3)cc2)c1,6%
4,COc1ccc(Cl)cc1N/C(N)=N/c1nc(CSc2ccc(C)cc2)cc(=O)[nH]1,-6%
5,COc1cc2c(cc1OC)CN(C(=O)CSc1nc(N)c(C#N)cc1C#N)CC2,6.8%
6,CC(C)(C)OC(=O)NC(Cc1ccccc1)C(=O)N1CCC(C(=O)NCC(=O)Nc2ccc(F)cc2)CC1 (stereo not drawn),-18%
7,CC(C)Oc1ccc(C(CC(=O)O)NC(=O)C2CCCCC2)cc1 (stereo not drawn),-11.6%
8,CCOc1ccccc1C(=O)N/N=C/c1ccoc1,-17.7%
9,Cc1ccc2c(c1)Oc1ccc(NC(=O)CCl)cc1C(=O)N2,103% (active)
10,CCCn1c(SCC(=O)Nc2nnc(C(C)C)s2)nc2c1c(=O)n(C)c(=O)n2C,34%
11,COCCn1c(C)cc(C(=O)CSc2nnc(C)s2)c1C,77.8% (active)
12,CCOC(=O)c1ccccc1NC(=O)c1cn(-c2ccc(OC)cc2)c(=O)c2ccccc12,73.4% (active)
13,COc1ccccc1S(=O)(=O)N1CCC(C(=O)O)(c2ccccc2)CC1,14.5%
14,Brc1cc(Br)c2nc3c(cc2c1)CCC3,-13.3%
15,Cc1nc2cc(NS(=O)(=O)c3cccc4cccnc34)ccc2s1,-11.7%
16,CC1=Cc2ccccc2C(C#N)N1C(=O)c1ccccc1 (stereo not drawn),31.4%
17,Cc1c(OCC(=O)NCCCn2ccnc2)ccc2c3c(c(=O)oc12)CCC3,-17.1%
18,CC1CCN(C(=O)c2cc3ccccc3c(=O)o2)CC1,-21.4%
19,CCOC(=O)N1C/C(=C\c2ccccc2)C(=O)/C(=C/c2ccccc2)C1,41.1% (active)
20,CCOc1ccccc1C(=O)N(Cc1sccc1C)C1CCS(=O)(=O)C1 (stereo not drawn),-17.4%
21,Oc1csc(Cc2nc(-c3ccc(-c4ccccc4)cc3)cs2)n1,31.2%
22,Cc1cc(SCC(N)=O)nc(SCC(=O)c2ccccc2)n1,28.1%
23,C/C=C(\CS(=O)(=O)c1ccccc1)S(=O)(=O)c1ccccc1,60.5%
24,CCOC(=O)C1=C(COC(=O)/C=C/c2ccccc2Cl)NC(=O)NC1C (stereo not drawn),-17.4%
25,Cc1cc2oc(=O)sc2cc1NS(=O)(=O)c1cccc2cccnc12,-17.4%

row,Structure (SMILES),inhibition
1,O=C(CCCN1C(=O)/C(=C\c2cccs2)SC1=S)Nc1ccccn1,4.3%
2,Cn1c(N)c(C(=O)CCl)c(=O)n(Cc2ccccc2)c1=O,43.7%
3,COc1ccccc1NS(=O)(=O)c1ccc2c(c1)NC(=O)C(C)S2 (stereo not drawn),49.3%
4,Cc1ccc(C)c(N2CCN(C(=O)CCNC(=O)Cn3ccc4ccccc4c3=O)CC2)c1,33%
5,NC(=O)/C(=C\c1ccccc1)NC(=O)/C=C/c1ccccc1,-19%
6,Cc1ccc(-c2nc(C=Nc3ccc(O)cc3)c(O)o2)cc1,57.6% (active)
7,Cc1ccccc1CC(=O)N1CC(C)OC(C)C1 (stereo not drawn),-15.5%
8,CCOC(=O)N1CCN(C(=O)CSc2ccc3nnc(-c4cccnc4)n3n2)CC1,-22.3%
9,CC(=O)c1cccc(NC(=O)c2ccc(C(=O)Nc3cccc(C(C)=O)c3)nc2)c1,-11.1%
10,O=C(NNC(=O)c1ccccc1OCc1ccccc1Cl)c1csc(N2CCOCC2)n1,96.3% (active)
11,O=C(CSc1nnc(NC(=O)C2CC2)s1)NCc1ccc(F)cc1,-10%
12,CCOC(=O)N1CCC(NC(=O)c2ccc3c(c2)N=C(CC)c2ccccc2S3)CC1,20.2%
13,CN(C1CCCCC1)C(CNS(=O)(=O)c1ccc(Cl)cc1)c1ccccc1 (stereo not drawn),-15.5%
14,O=C(O)c1ccc2cc[nH]c2c1,7%
15,Cc1cccc(NC(=S)NCCC(C)C)c1,69.1% (active)
16,COc1ccc(OC)c(NC(=O)c2nnn(Cc3ccccc3C)c2N)c1,-33.8%
17,COc1ccc(Nc2ncc(C(=O)N3CCN(c4ccccc4OC)CC3)c3ccccc23)cc1,52.5%
18,Cc1ccc(C(=O)c2ccc(O)cc2)cc1C,-29.5%
19,CCC(=O)c1ccc(SC(=O)N(C)C)cc1O,-4.8%
20,COc1ccc(CNC(=S)Nc2ccccc2-c2ccccc2)cc1,-26.8%
21,COc1cc(C(=O)Nc2sc3c(c2C(=O)O)CCC3)cc(OC)c1OC,7.5%
22,CCc1ccc(N/C(SCc2cccc(F)c2)=C(/C#N)C(=O)NCc2ccco2)cc1,3.2%
23,CCC(CC)c1nnc(NC(=O)c2ccc(N3CCCC3=O)cc2)s1,-14.4%
24,COc1ccccc1CN1CC(C(=O)N(C)CCCn2nc(C)cc2C)CCC1=O (stereo not drawn),-33.8%
25,COc1ccc(OC)c(-n2nnnc2SCC(=O)N2CCN(C(=O)c3ccco3)CC2)c1,-16.1%

row,Structure (SMILES),inhibition
1,CC(=O)N[C@@H](C)c1nc2ccccc2n1CCCN1CCN(c2nc(-c3ccc(C)cc3)cs2)CC1,-3.9%
2,CCOc1cc(C2/C(=C(/O)c3ccc(OC)cc3)C(=O)C(=O)N2CC2CCCO2)ccc1O (stereo not drawn),-1.7%
3,Cc1cc(C(=O)OCC(=O)NC(C)C)c(C)o1,-4%
4,COc1ccc(/C(N)=N/OC(=O)c2cccs2)cc1OC,-61.8%
5,Cc1sc2ncn(CC(=O)NCCCC(=O)N3CCCCC3)c(=O)c2c1C,12.4%
6,CCOc1ccc(S(=O)(=O)Nc2cc(C)ccn2)c2ccccc12,5.2%
7,COc1ccc(S(=O)(=O)NNC(=O)C2CC(c3cccnc3)=NO2)cc1 (stereo not drawn),-24.9%
8,Cc1nnc(NC(=O)CSc2ccc(-c3ccc(Cl)cc3)nn2)s1,-24.7%
9,Cc1ccc(C2C(C=Nc3c(C)n(C)n(-c4ccccc4)c3=O)=C(c3ccccc3)Oc3ccccc32)cc1 (stereo not drawn),29.1%
10,Cc1[nH]oc(=O)c1N=Nc1c(Cl)cccc1Cl,-17%
11,O=C(CSc1nnnn1-c1ccccc1)CC(=O)Nc1ccc(Cl)cc1,73.1% (active)
12,Cc1cc(C)cc(NC(=S)N2CCN(S(=O)(=O)c3ccccc3)CC2)c1,-17.6%
13,CSCCC(NC(=O)c1cccc(C)c1)C(=O)O (stereo not drawn),2%
14,CN(C)N(Cc1ccccc1)C(=O)C(O)(c1ccccc1)c1ccccc1,63.1% (active)
15,CCN=c1scc(-c2ccc3c(c2)NC(=O)CO3)n1N=C1CCCC1,51.7%
16,CCOc1cc2[nH]c(=O)n(CCC(=O)NCCc3ccccc3)c(=O)c2cc1OCC,-0.5%
17,COc1ccc(N(C(=O)CCl)C(C(=O)NCCc2ccccc2)c2cccs2)cc1Cl (stereo not drawn),63.5%
18,Cc1cc(Cl)ccc1C(=O)C1CCCN(C(=O)c2cnn(C(C)C)c2)C1 (stereo not drawn),-17.9%
19,C=CCN=c1scc(-c2ccc3c(c2)NC(=O)CO3)n1/N=C(\C)c1ccccn1,50.6% (active)
20,C=CCOC(=O)C1=C(C)Nc2nnnn2C1c1cc(OC)ccc1OC (stereo not drawn),-1.8%
21,NC(=O)c1ccc(-c2ncc(-c3ccccc3)o2)cc1,14.6%
22,N#C/C(=C/c1cccc([N+](=O)[O-])c1)c1nnc2n1CCCCC2,-32.4%
23,CCCC(C)NC(=O)c1cc(Cl)ccc1OC (stereo not drawn),-0.3%
